Records with an inconclusive call do not appear. A call without a number means that no potency is given here. Unmarked numbers belong to inactive results. Calls of active or inactive are those of the source. Calls come from the whole dose curve; as a rule, active = well fitted cell-killing curve with a large enough effect in the repeat runs; inconclusive = weak or mixed curves, or effect the other way; inactive = flat fitted curve, though single readings scatter.

The assay in a line: qHTS RealTime-Glo MT Cell Viability Assay in HEK293 cells - 8 hour (AID 1224887). Note: top concentration of the series differs between compounds; nearly all actives have a fitted effect of over 50% in size. The note with it: RealTime-Glo luminescence; series mostly up to 76.8 µM; activity change, negative = cytotoxicity: at the top concentration. The source says:
U.S. Tox21 Program National Center for Advancing Translational Sciences [NCATS] NIH Chemical Genomics Center [NCGC] U.S. Environmental Protection Agency [EPA] National Institutes of Environmental Health Sciences [NIEHS] National Toxicology Program [NTP] U.S. Food and Drug Administration [FDA] Tox21 Assay Overview: Measure of cell viability is critical in the cell-base assay. Analysis of cell viability is necessary for the characterization of cell responses to cytotoxic drugs and environmental stress. A RealTime-Glo MT Cell Viability Assay to monitor cell viability in real time of continues cell culture during 40 hours of compound treatment was used to screen Tox21 10K library compounds in Hek293 cells. The RealTime-Glo MT Cell Viability Assay is a nonlytic, homogeneous, bioluminescent method to measure cell viability in real time using a simple, plate-based method. The assay involves adding NanoLuc luciferase and a cell-permeant prosubstrate to cells in culture. Viable cells reduce the proprietary prosubstrate to generate a substrate for NanoLuc luciferase. This substrate diffuses from cells into the surrounding culture medium, where it is rapidly used by the NanoLuc Enzyme to produce a luminescent signal. The signal correlates with the number of viable cells, making the assay well suited for cytotoxicity studies.
Tox21 Assay Protocol Summary: The mixture of Hek293 cell suspension and reagents were dispensed at 600cells/6 ul/well in 1536-well tissue culture treated black solid bottom plates using a Multidrop dispenser. After the assay plates were incubated at a 37 C/5% CO2 incubator for 5 hours, 23 nL of compounds dissolved in DMSO, positive and negative controls was transferred to the assay plate by a pintool work station. The plates were incubated at 37 C for 40 hours. The luminescence intensity were measured at 0h, 8h, 16h, 24h, 32h and 40h time points using ViewLux plate reader during compound treatment.
Turning to `COc1ccc(C(=O)c2ccccc2)c(O)c1`, the Potency result is “inactive”.

As to `CC1=NN(c2ccccc2)C(=O)C1`, the Potency result is “inactive”.

For `COc1cc(C=O)ccc1O`, the Potency entry was “inactive”.

Regarding `CCCCOCCOCCOC(C)=O`, the Potency result was “inactive”.

Take `COC(=O)C1CCC(C(=O)OC)CC1` (stereo not given): the Potency entry was “inactive”.

As to `Cc1cnc(NC(=O)C2=C(O)c3ccccc3S(=O)(=O)N2C)s1`, the Potency result was “inactive”.

On to `Nc1cccc(N)c1`, for which the Potency entry is “inactive”.

For the compound `N[C@@H](Cc1c[nH]c2ccccc12)C(=O)O`, the Potency entry is “inactive”.

`CC1=C(/C=C/C(C)=C/C=C/C(C)=C/C(=O)O)C(C)(C)CCC1`: the Potency entry was “inactive”.

In the case of `Cc1cccc(C)c1O`, the Potency result is “inactive”.

Consider `CC(=O)/C=C/C1=C(C)CCCC1(C)C`, for which the Potency entry was “inactive”.

Regarding `Cc1c(N(C)CS(=O)(=O)O)c(=O)n(-c2ccccc2)n1C`, the Potency result was “inactive”.

Regarding `O=C(O)CCCCC1CCSS1` (stereo not given), the Potency entry is “inactive”.

Take `Cc1c(N(C)C)c(=O)n(-c2ccccc2)n1C`: the Potency entry was “inactive”.

Turning to `CCc1cc(C(N)=S)ccn1`, the Potency entry is “inactive”.

`CCOC(=O)C(C)(C)Oc1ccc(Cl)cc1`: the Potency result was “inactive”.

`CCCCOCCOCCSC#N`: the Potency result is “inactive”.

In the case of `CCCCOC(=O)CCCCCCCCC(=O)OCCCC`, the Potency result is “inactive”.

`Oc1cccc(O)c1`: the Potency result was “inactive”.

`CCN(CC)CCOC(=O)c1ccc(N)cc1`: the Potency result is “inactive”.

As for `CCN1CCCC1=O`, the Potency entry was “inactive”.

Regarding `COc1ccccc1O`, the Potency entry is “inactive”.

In the case of `CCn1cc(C(=O)O)c(=O)c2ccc(C)nc21`, the Potency entry was “inactive”.

Regarding `Cc1ccc(O)c(-n2nc3ccccc3n2)c1`, the Potency entry was “inactive”.

Turning to `C=C(C)C(N)=O`, the Potency entry is “inactive”.

With `C#C[C@]1(O)CC[C@H]2[C@@H]3CCc4cc(O)ccc4[C@H]3CC[C@@]21C`, the Potency result was “inactive”.

For the compound `O=C(O)Cc1cccc2ccccc12`, the Potency result is “inactive”.

Consider `C[C@]12C=CC(=O)C=C1CC[C@@H]1[C@@H]2C(=O)C[C@@]2(C)[C@H]1CC[C@]2(O)C(=O)CO`, for which the Potency result was “inactive”.

Consider `C/C=C/c1ccc(O)c(OC)c1`, for which the Potency entry is “inactive”.

Regarding `C#C[C@]1(O)CC[C@H]2[C@@H]3CCC4=CC(=O)CC[C@@H]4[C@H]3CC[C@@]21CC`, the “activity change, negative = cytotoxicity” value is -10.7% [at 35.3 µM].

`CCCCCCCCCCCCCCCCCC(=O)OCC(O)CO` (stereo not given): the Potency result was “inactive”.

`C=CC(=O)NC(C)(C)CS(=O)(=O)O`: the Potency entry was “inactive”.

In the case of `NC(=O)NO`, the Potency entry was “inactive”.

With `COC(=O)c1ccc(C=O)cc1`, the Potency result was “inactive”.

`OCCCc1ccccc1`: the “activity change, negative = cytotoxicity” value is 0.811% [at 35.3 µM].

On to `CC(C)(C)NCC(O)c1ccc(O)c(CO)c1` (stereo not given), for which the Potency entry is “inactive”.

`CC(=O)OC/C=C(C)/C=C/C=C(C)/C=C/C1=C(C)CCCC1(C)C`: the Potency result is “inactive”.

`NC(=O)OCC(COC(N)=O)c1ccccc1`: the Potency result is “inactive”.

Turning to `COCCOCCOC`, the Potency entry is “inactive”.

With `CC(C)(C)CC(C)(C)c1ccc(O)c(-n2nc3ccccc3n2)c1`, the Potency result was “inactive”.

The values above are taken from PubChem BioAssay (Tox21).
